Measured values reported in ChEMBL document CHEMBL3988442, “University of Dundee, Small-Polar-MMV Screening Library” (2021).
Out of some 48,000 compounds screened, about 13,000 (27%) showed an effect of 50% or more. This is one part of the list.

Test system: Wolbachia pipientis
Experiment: Anti-Wolbachia Cell-Based Screen
Assay type: functional
Set-up: scale not given: in the data most compounds retested in dose-response had high values
Details: 5 µM

SMILES | Percent Effect [%]
c1cc(C2CN(C3CCCC3)C2)n[nH]1 | 154.3
CCCc1nn(Cc2csc(CC)n2)c(=O)o1 | 0.8831
COCCC(=O)NCCc1nc(N(C)C)ncc1-c1ccncc1 | 140.1
COC(=O)C1CN(CC(=O)Nc2ccccc2Cl)c2ccccc21 (stereo not drawn) | 8.149
Cc1nn(CC(C)C)c(N(C)C)c1CNCCC(=O)NC(C)C | -6.967
NC1(CN2CCCCC2)CCCCC1 | 100.8
Cc1nc(CN2CCCC(Nc3ncnc4c3CCC4)C2)no1 (stereo not drawn) | -2.2
Cc1nc(C2CCN(C(=O)c3ccc(=O)n(C)c3)CC2)c2sccn12 | -4.246
CCC(=O)N1CCC2(CC1)CC(NC(=O)N(C)C)c1cc(C)ccc12 (stereo not drawn) | 98.52
Cc1cc(C)n(CC2CCCN2C(=O)c2ccnc(N(C)C)c2)n1 (stereo not drawn) | 141.4
CCc1nccn1CCC(=O)N1CCCC1c1ccc(F)cc1 (stereo not drawn) | 18.71
Cc1ccccc1OCCC(=O)N1CCCC(n2cncn2)C1 (stereo not drawn) | -9.445
CC(C)NS(=O)(=O)c1cc(C(=O)O)cc(-n2cc3c(n2)CCC3)c1 | -3.943
Cc1nc(C)c(C(=O)N2CCc3cc(F)ccc3C2C)o1 (stereo not drawn) | -9.87
CN(C)c1nc2c(c(=O)[nH]1)CCN(C(=O)c1ccc(=O)[nH]c1)C2 | -0.009534
CCS(=O)(=O)N1CCc2nc(N3CCCC3)nc(N(C)C)c2CC1 | 3.292
CC(=O)NCCNC(=O)c1cnc(C(C)(C)C)s1 | 109.1
COCC(O)CNC(=O)Nc1c(F)cc(F)cc1-c1ccccc1 (stereo not drawn) | 147.7
CCOc1cc(C(=O)N2CCCC(c3noc(C(C)C)n3)C2)ccn1 (stereo not drawn) | 127.2
CC1c2ncc(Cn3cncn3)n2CCN1C(=O)N(C)C (stereo not drawn) | 113.2
CN1CCN(Cc2nnc(C3CCN(CC4CC4)CC3)n2C)CC1 | -21.66
O=C1CCNc2ncc(-c3ccc(Cl)cc3)cc2CN1C1CC1 | 113.7

SMILES | Percent Effect [%]
CCc1nsc(N2CCCN(C(=O)c3ccc(OC)cc3)CC2)n1 | 4.92
COC[C@@]12CC[C@@H](N3CCOCC3)C[C@H]1CCN(c1nc(CO)cs1)C2 | -10.66
Cn1cc(C(=O)Nc2ccc(CC(=O)NCC(F)(F)F)cc2)nn1 | -7.927
O=C(NCCNc1ccccn1)NC1CCOC2(CCCCC2)C1 (stereo not drawn) | -19.85
CC(C)(CNC(=O)C(C)(C)Oc1ccc2c(c1)CCCC2=O)C(N)=O | -6.308
Cn1c(CN2CCC(O)CC2)nnc1C1CCCN(c2ccncc2)C1 (stereo not drawn) | -3.015
COc1ccc(CN2CCN(Cc3nccn3C)C(C)C2)cc1F (stereo not drawn) | 3.11
O=C(c1ccccc1-c1ccccc1)N1CCOC2(CNCCOC2)C1 (stereo not drawn) | -21.41
Cc1nnc(CN2CCCC2c2ccc3c(c2)OCCO3)n1C (stereo not drawn) | 15.49
CC(C)n1cc(CN2CCCN(C(=O)C(C)n3cccn3)CC2)cn1 (stereo not drawn) | 97.33
COC(=O)c1sccc1S(=O)(=O)N1CCC(Oc2cccc(C)n2)CC1 | -4.236
O=C(CN1CCc2ccccc2C1)NCc1ccco1 | -0.1453
Cc1cccnc1N1CCN(C(=O)CCc2ccccn2)CC1 | -3.662
COc1ccc(CN2CC[C@H]3[C@H](CO[C@H]3CNC(=O)N(C)C)C2)cc1.O=C(O)C(F)(F)F | 1.388
CCOc1cccc2c1OCC(C(=O)NS(=O)(=O)c1ccc(Br)s1)=C2 | 97
CN(C)C(=O)c1nc(-c2ccc(S(C)(=O)=O)cc2)c2ccccn12 | 94.54
Cc1ccc2oc([C@H]3CCN(Cc4ccccc4)C3)nc2c1 | -4.088
O=C(CS(=O)(=O)Cc1cc(Cl)c2c(c1)OCO2)N1CCCCCC1 | 135.5
O=C(NC1CCC1)C1CCC2(CN(C(=O)c3ccno3)C2)O1 (stereo not drawn) | 2.059
CC(C)(C)C(=O)N1C[C@H](c2ccsc2)[C@H]2CN(C3CCCCC3)CC[C@H]21.Cl | 142.3
COCCN(C)c1ccc(NCc2cscn2)nc1 | 1.249
CC(NC(=O)CSCC(=O)Nc1ccccc1)c1ccccc1 (stereo not drawn) | 5.031

SMILES | Percent Effect [%]
Cc1nn(C)cc1NC(=O)CN1CCC(Oc2cnccn2)CC1 | 129.5
COc1cccc(N2CCN(CC(O)c3cc(C)sc3C)CC2)c1 (stereo not drawn) | -7.346
CC(C)CC(=O)Nc1ccc2c(c1)ncn2CC(=O)NCCN(C)C | 122
Cn1ncc2c(=O)[nH]c(CN(Cc3ccco3)C3CCCC3)nc21 | 8.263
CCN(c1ccc(C(=O)N(Cc2cnn(C)c2)C(C)C)cn1)C(C)C | -13.88
Cc1ccc(OC2CCN(C(=O)C(C)Cn3cccn3)CC2)cc1 (stereo not drawn) | -8.941
Cc1ccccc1C(O)CNC(=O)Cc1ccc(F)cc1 (stereo not drawn) | -16.74
CCC(C)N(Cc1cccnc1)C(=O)CCSC (stereo not drawn) | -1.177
CNC(=O)c1cc2c(nc1NC(C)C)CCNCC2 | 9.833
CSC(C)C(=O)N1CCC(Oc2cc(C)ccc2F)(C(=O)O)CC1 (stereo not drawn) | -19.74
CCCOC1CCCN(c2ccnc(C(=O)NCc3ccco3)c2)C1 (stereo not drawn) | 6.201
COCCNC(=O)CN(C)CCn1nc2ccccn2c1=O | 81.18
CCC1=N[C@@]2(CC[C@@H]3CN(Cc4ccccc4F)C[C@@H]32)C(=O)N1.O=C(O)C(F)(F)F | -10.48
CN(C)C(=O)CO[C@H]1CN(Cc2ccc3c(c2)OCO3)[C@@H]2COC[C@H]12.O=C(O)C(F)(F)F | 108
COc1ccccc1N1CCC(CNC(=O)N(C)Cc2ccco2)C1 (stereo not drawn) | 0.07203
c1cn(Cc2nnc(C3CCN(c4nccs4)CC3)n2C2CC2)cn1 | 0.8881
COc1ccc(C(=O)N2C[C@@H](C(=O)O)[C@H](c3ccccc3)C2)c(C)c1 | -5.118
CCOCC1CN(C(=O)c2ccsc2)Cc2nn(C)cc21 (stereo not drawn) | -7.597
CN1C(=O)CC(C(=O)O)C12CCN(Cc1ccc(F)c(Cl)c1)CC2 (stereo not drawn) | 19.25
Cc1oncc1C(=O)N[C@@H]1CN(Cc2ccco2)C[C@@H]2CCCO[C@@H]21.O=C(O)C(F)(F)F | 107.8
N[C@H]1CN(CCOc2ccc(F)cc2)C[C@@H]1C1CC1 | -23.63
Cn1cc(-c2ccnc(NCC3CCCCO3)n2)cn1 (stereo not drawn) | -0.1287

SMILES | Percent Effect [%]
CC(C)=CCCN1CCN(C)C2(CCC(=O)N(C)CC2)C1 (stereo not drawn) | 4.747
CCNC(=O)[C@@H]1C[C@H](NC(=O)c2ccc(C)s2)CN1Cc1ccc(C)o1 | 103.2
Cc1cc(C[C@@H]2CCC[C@H]2NCc2cc(C)c(O)c(C)c2)on1.O=C(O)CC(O)(CC(=O)O)C(=O)O | -7.471
Cc1cc(C(=O)N2CCc3[nH]cnc3C2C(=O)O)c(-c2ccccc2)o1 (stereo not drawn) | -20.72
O=C(c1cc(-c2cccs2)nc2ccccc12)N1CCN(CCO)CC1 | 26.12
CC(CNC(=O)c1c[nH]nn1)Oc1cccc(Br)c1 (stereo not drawn) | -32.96
Cn1nc2c(cc1=O)CN(CCCOc1ccc(C#N)cc1)CC2 | -8.416
CN(C(=O)c1cccc(C(=O)NS(C)(=O)=O)c1)c1ccccc1 | -9.633
CCN1CCn2c(-c3cccc(F)c3)cnc2C12CCN(C(C)=O)CC2.O=C(O)C(F)(F)F | 112.1
Cc1cc(C)c(CNC(=O)NC2CCN(C(=O)C(C)C)CC2)c(C)c1 | 11.56
Cc1cc2ncc(C(C)NCc3cccnc3)c(C)n2n1 (stereo not drawn) | 0.9631
CN(C)C[C@H]1OC[C@@H]2CN(C(=O)NCc3cccc(F)c3)CC[C@@H]21.O=C(O)C(F)(F)F | -10.24
CC(C)N1CCC(c2cnc(-c3cn[nH]c3)cn2)CC1 | 107.4
CCCn1ccnc1CN1C[C@@H](CN2CCCN(C)CC2)[C@@H](CO)C1 | 7.413
COc1ccc(CN(C(=O)C2CCOCC2)c2ccncc2)cc1 | -12.74
CC(=O)N1CCN(CCNc2snc(Cl)c2C#N)CC1 | 4.799
CN(C)C(Cn1ccnc1-c1nccn1C)c1ccccc1Cl (stereo not drawn) | -33.34
O=C(NCc1ccccc1)N1Cc2nc(COCC3CC3)oc2C1 | 6.767
Cc1nc(-c2ccoc2)n(CC(=O)N(C)CC(C)C)c1C | 99.79
CNCc1n[nH]c(=O)n1CC1CCCCC1 | 9.971
N#Cc1cnc(N2CCC3(CC2)OCCO3)nc1N | 125
c1cc(-c2cnc(NC3CC3)nc2[C@H]2CCCO2)ccn1 | 171.5

SMILES | Percent Effect [%]
Cn1cc2ncn(CCNc3cccnc3)c(=O)c2n1 | -8.591
COc1ccccc1-c1ncc(CN2C[C@H](O)[C@@H](N3CCCC3)C2)s1 | 6.619
Cc1nnc2n1CCN(Cc1csc(-c3cnn(C)c3)n1)C2 | -23.78
CN(C)C(C(=O)NCCS(=O)(=O)N(C)C)c1cccc(F)c1 (stereo not drawn) | -10.76
CN(C)S(=O)(=O)N1CCCC1C(=O)N1CCSCC1 (stereo not drawn) | -27.44
CNC(=O)c1ccnc(CC2COc3c(cccc3OC)C2)c1 (stereo not drawn) | 100.6
c1ncn(CC2CCCCN2Cc2noc(C3CC3)n2)n1 (stereo not drawn) | -14.69
CNC(=O)C(NC(=O)c1nccn2ccnc12)c1ccc(F)c(F)c1 (stereo not drawn) | 7.625
COCCN1CCC2(CCCN(C(=O)c3cncn3C)C2)CC1.O=C(O)C(F)(F)F | -17.89
O=C(Nc1cccc(C(F)F)c1)N[C@@H]1C=C[C@H](CO)C1 | -9.569
Cc1cc(C)n(CC2CCCN2Cc2cscn2)n1 (stereo not drawn) | -19.73
CC(C)NC(=O)C1CCC2(CCN(Cc3cnn(C)c3)CC2)CO1.O=C(O)C(F)(F)F (stereo not drawn) | -4.372
O=C(c1cccc(OC2CCCC2)c1)N1CCCC(n2cncn2)C1 (stereo not drawn) | -3.661
CC1CCN(CC2CCCN(C(=O)Nc3ccccn3)C2)CC1 (stereo not drawn) | -7.919
CN(Cc1ccccc1)c1ncccc1CNC1CCC1 | -23.22
Cc1ccc(C(=O)N2CCCCC2CN(C)C)cc1 (stereo not drawn) | 107.2
Cc1cnn(CCNCc2nnc(-c3ccccc3)o2)c1 | 127.3
N#Cc1cccnc1NCCNC(=O)N1CCCC(C(F)(F)F)C1 (stereo not drawn) | -23.68
COc1ccc(-c2cccc3c2OC(CN)C3)cc1F (stereo not drawn) | -8.297
O=C(c1cc(F)cc(F)c1)N1CCC(O)(C(F)(F)F)CC1 | 87.26
